This is an account of results in PubChem BioAssay (NCI).

This is part of a sample that, as a whole, favours compounds with a hit. Of some 83,000 tested, about 20% had one in any assay.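 Cells were grown in 96-well plates and exposed to the test compound at a single concentration for 48 hours; results are reported as percent growth, with values below 10 considered active.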 A number with no mark means an inactive call. Calls of active or inactive are those of the source.

One assay concerns MALME-3M melanoma. Kind of assay: NCI-60 one-dose screen, 48 h (100 = growth as untreated, 0 = no growth, -100 = all killed). The settings on record: 10 µM unless noted.
For `COc1cc(/C=C2\CN(C(=O)OC(C)(C)C)C/C(=C\c3ccc(O)c(OC)c3)C2=O)ccc1O`, the growth is 97.5%.

As for `CCN1C(=O)C(C)C=C(C)C=C1C` (configuration not stated), the growth was 104%.

Consider `COCc1nc(NS(=O)(=O)c2ccc(N)cc2)nc(C)c1Br`, for which the growth is 94.6%.

For `O=c1c2cc(Br)cc(Br)c2nc(-c2ccc(Cl)cc2)n1/N=C\c1ccccc1F`, the growth is 90.4%.

For the compound `CCCCCCCCCCCCCC1=NC(C)(C)CN1C(C)C`, the growth was -48.9% (active).

For `CCC(=O)OCc1ccc(OC)cc1`, the growth is 124%.

For the compound `Fc1ccc(-c2cnc3nonc3n2)c(F)c1`, the growth was 105%.

Turning to `O=S(=O)(Nc1ccc2ccccc2c1)N1CCCCC1`, the growth is 63.3%.

Take `CCn1c(Cc2ccccc2Nc2c(Cl)cccc2Cl)nnc1SCC(=O)Nc1cccc(OC)c1`: the growth was 94.3%.

For `CCN(CC)CC(=O)Nc1c(C)ccc(N)c1C`, the growth was 90.5%.

On to `C=C1C[C@@]2(C)C(CC[C@]3(C)C2CC=C2C4CC(C)(C)C[C@@H](OC(=O)/C(C)=C\C)[C@]4(C(=O)O)CC[C@]23C)C(C)(C)C1=O` (some centres not stated), for which the growth is 36.5%.

Turning to `C=C1C(=O)O[C@H]2[C@H]1CC/C(COC(=O)NCc1cccc(OC)c1)=C\CC[C@@]1(C)O[C@@H]21`, the growth is -26.4% (active).

With `CCCCOc1nc2ccccc2cc1/C=C/c1cc(/C=C/c2cc3ccccc3nc2OCCCC)n(-c2ccccc2)n1`, the growth was 104%.

As for `CCCCc1nc(Cl)c(C2CC(c3ccc(S(N)(=O)=O)cc3)=NN2c2cc(Cl)cc(Cl)c2)[nH]1` (configuration not stated), the growth is 65.3%.

As for `O=C(N/N=C\c1cc(Br)ccc1O)c1ccncc1`, the growth was 46.5%.

Consider `CC(C)C/C=C/C=C/C(=O)N[C@@H](CC(N)=O)C(=O)N[C@@H]1C(=O)N[C@H](c2ccc(O)cc2)C(=O)N[C@H](CCCN)C(=O)N[C@H]([C@@H](C)O)C(=O)N[C@H](c2ccc(O)cc2)C(=O)N[C@H](c2ccc(O)cc2)C(=O)N[C@H]([C@H](C)O)C(=O)N[C@H](Cc2ccccc2)C(=O)N[C@H](CCCN)C(=O)N[C@H](c2ccc(O[C@H]3O[C@@H](CO)[C@@H](O)[C@@H](O)[C@H]3O[C@@H]3O[C@H](CO)[C@H](O)[C@H](O)[C@@H]3O)cc2)C(=O)N[C@H]([C@H](C)O)C(=O)N[C@H](c2ccc(O)cc2)C(=O)NCC(=O)N[C@H](CC(C)C)C(=O)N[C@H](C)C(=O)N[C@H](c2ccc(O)c(Cl)c2)C(=O)O[C@@H]1C(N)=O`, for which the growth was 23.4%.

With `CN(C)c1ccc(/C=C\c2cccc[n+]2C)cc1`, the growth was 57.4%.

For the compound `COC(=O)CSc1ccc(Cl)cc1`, the growth is 95.5%.

For the compound `S=C(S)Oc1cccc2cccnc12`, the growth is 90.9%.

Regarding `O=C1NN(C(=O)c2ccccc2)C(c2ccc(Cl)c(Cl)c2)=C/C1=C\c1ccccc1[N+](=O)[O-]`, the growth was 56.5% [6.75 µM].

`CCOC(=O)Nc1ccc2nc(Sc3ccc(Cl)cc3)sc2c1`: the growth was 42%.

With `COc1cc(C2CC(c3cccc(Nc4ccnc5cc(Cl)ccc45)c3)=NN2C=O)cc(OC)c1OC` (configuration not stated), the growth is -5.46% (active).

In the case of `c1cn2cc(-c3ccc4ncn(C5CCCCC5)c4c3)nc(-c3ccc4c(c3)ncn4C3CCCCC3)c2n1`, the growth was -14.3% (active).

A further assay deals with MDA-MB-231 breast. The description is as above. As to conditions: 10 µM unless noted.
Take `Clc1nnc2c3ccccc3ccn12`: the growth is 118%.

Turning to `COc1ccc(-c2nn(C(=O)NCCN(C)C)cc2-c2ccncc2)cc1Cl`, the growth was 54.5%.

For the compound `CCN1C(=O)N(CC)C2C1NN=c1s/c(=C\c3ccco3)c(=O)n12` (configuration not stated), the growth is 43%.

As to `CC(C)N(C(=S)SSC(=S)N(C(C)C)C(C)C)C(C)C`, the growth was 119%.

For the compound `CC(C)=CC[C@@H]1CC2(CC=C(C)C)C(=O)C(OC3(C(=O)c4ccccc4)C(=O)C4(CC=C(C)C)C[C@@H](CC=C(C)C)C(C)(C)C(CC=C(C)C)(C4=O)C3=O)(C(=O)c3ccccc3)C(=O)C(CC=C(C)C)(C2=O)C1(C)C` (some centres not stated), the growth is -11.3% (active).

Turning to `CCCCCCCCCCCCCCCC1=NCCN1`, the growth is 30.6%.

For the compound `COc1cc([N+](=O)[O-])cc(OC)c1OC`, the growth is 112%.

Consider `NNC(=O)CSc1nc2scc(-c3ccccc3)c2c(=O)n1-c1ccccc1`, for which the growth was 86.6%.

As to `C=CCN(CC#N)CC=C`, the growth is 111%.

On to `CCOC(=O)Cn1c(-c2nonc2NC(=O)c2ccccc2F)nc2ccccc21`, for which the growth was 62.8%.

`CCCCCCCOc1cccc(/C=C2\N=C3SCCCN3C2=O)c1`: the growth is 87.7%.

`Cc1c2c(cc3c1[nH]c1ccccc13)C=NCC2`: the growth was 90.4%.

In the case of `COc1cc(OC)c(Cl)cc1N`, the growth was 94.8%.

For `CS(=O)(=O)c1ccc(C(=O)Nc2ccc(Cl)c(-c3ccccn3)c2)c(Cl)c1`, the growth was 30.2%.

Regarding `Cc1cc([N+](=O)[O-])c(C)cc1N`, the growth is 90.3%.

Turning to `COc1cnc2c(c1)C(=O)c1c-2n(CCCN2CCNCC2)c(=O)c2cc(Cl)ccc12`, the growth was -73.1% (active).

In the case of `COc1cc(/C=C2\CN(C(=O)OC(C)(C)C)C/C(=C\c3ccc(O)c(OC)c3)C2=O)ccc1O`, the growth is 86.1%.

Consider `CCN1C(=O)C(C)C=C(C)C=C1C` (configuration not stated), for which the growth is 112%.

Turning to `COCc1nc(NS(=O)(=O)c2ccc(N)cc2)nc(C)c1Br`, the growth was 106%.

For `O=c1c2cc(Br)cc(Br)c2nc(-c2ccc(Cl)cc2)n1/N=C\c1ccccc1F`, the growth is 55.1%.

Regarding `CCCCCCCCCCCCCC1=NC(C)(C)CN1C(C)C`, the growth was -56.7% (active).

Consider `CCC(=O)OCc1ccc(OC)cc1`, for which the growth is 101%.

As to `Fc1ccc(-c2cnc3nonc3n2)c(F)c1`, the growth was 78%.

In the case of `O=S(=O)(Nc1ccc2ccccc2c1)N1CCCCC1`, the growth is 71.8%.

As for `CCn1c(Cc2ccccc2Nc2c(Cl)cccc2Cl)nnc1SCC(=O)Nc1cccc(OC)c1`, the growth was 61.6%.

With `CCN(CC)CC(=O)Nc1c(C)ccc(N)c1C`, the growth was 107%.

For `C=C1C[C@@]2(C)C(CC[C@]3(C)C2CC=C2C4CC(C)(C)C[C@@H](OC(=O)/C(C)=C\C)[C@]4(C(=O)O)CC[C@]23C)C(C)(C)C1=O` (some centres not stated), the growth is 22.7%.

For `C=C1C(=O)O[C@H]2[C@H]1CC/C(COC(=O)NCc1cccc(OC)c1)=C\CC[C@@]1(C)O[C@@H]21`, the growth is 64.4%.

In the case of `CCCCOc1nc2ccccc2cc1/C=C/c1cc(/C=C/c2cc3ccccc3nc2OCCCC)n(-c2ccccc2)n1`, the growth is 103%.

On to `CCCCc1nc(Cl)c(C2CC(c3ccc(S(N)(=O)=O)cc3)=NN2c2cc(Cl)cc(Cl)c2)[nH]1` (configuration not stated), for which the growth is 35.2%.

On to `O=C(N/N=C\c1cc(Br)ccc1O)c1ccncc1`, for which the growth was 46.6%.

As to `CC(C)C/C=C/C=C/C(=O)N[C@@H](CC(N)=O)C(=O)N[C@@H]1C(=O)N[C@H](c2ccc(O)cc2)C(=O)N[C@H](CCCN)C(=O)N[C@H]([C@@H](C)O)C(=O)N[C@H](c2ccc(O)cc2)C(=O)N[C@H](c2ccc(O)cc2)C(=O)N[C@H]([C@H](C)O)C(=O)N[C@H](Cc2ccccc2)C(=O)N[C@H](CCCN)C(=O)N[C@H](c2ccc(O[C@H]3O[C@@H](CO)[C@@H](O)[C@@H](O)[C@H]3O[C@@H]3O[C@H](CO)[C@H](O)[C@H](O)[C@@H]3O)cc2)C(=O)N[C@H]([C@H](C)O)C(=O)N[C@H](c2ccc(O)cc2)C(=O)NCC(=O)N[C@H](CC(C)C)C(=O)N[C@H](C)C(=O)N[C@H](c2ccc(O)c(Cl)c2)C(=O)O[C@@H]1C(N)=O`, the growth is -4.62% (active).

On to `CN(C)c1ccc(/C=C\c2cccc[n+]2C)cc1`, for which the growth is 73.4%.

On to `COC(=O)CSc1ccc(Cl)cc1`, for which the growth is 116%.

Consider `S=C(S)Oc1cccc2cccnc12`, for which the growth was 111%.

For the compound `O=C1NN(C(=O)c2ccccc2)C(c2ccc(Cl)c(Cl)c2)=C/C1=C\c1ccccc1[N+](=O)[O-]`, the growth is 49.9% [6.75 µM].

Regarding `CCOC(=O)Nc1ccc2nc(Sc3ccc(Cl)cc3)sc2c1`, the growth was 43.4%.

Regarding `COc1cc(C2CC(c3cccc(Nc4ccnc5cc(Cl)ccc45)c3)=NN2C=O)cc(OC)c1OC` (configuration not stated), the growth was 6.76% (active).

With `c1cn2cc(-c3ccc4ncn(C5CCCCC5)c4c3)nc(-c3ccc4c(c3)ncn4C3CCCCC3)c2n1`, the growth was -68.7% (active).
